Data from PubChem BioAssay AID2451 (National Center for Advancing Translational Sciences (NCATS), 2010).
Hit rate of the full screen: of about 290,000 compounds, about 2,100 (0.72%) were called active. About 4% were inconclusive and are not listed. This is one part of a sample in which actives are shown more often than they occur. Values without a mark were called inactive. Calls follow the shape of the dose curve; as a rule, active = well fitted inhibition curve with a large enough effect; inconclusive = small, poorly fitted or top-dose-only effect, or effect the other way; inactive = flat fitted curve, though single readings scatter.

molecular target: Fructose-bisphosphate aldolase (Giardia intestinalis (strain ATCC 50803 / WB clone C6)) (UniProt A8B2U2); assay: qHTS Assay for Inhibitors of Fructose-1,6-bisphosphate Aldolase from Giardia Lamblia; details: purified Giardia FBPA; series mostly up to 59.6 µM; activity, negative = inhibition: at the top concentration; also: nearly all actives have a fitted effect of over 55% in size
Sequence (A8B2U2 whole entry, looked up): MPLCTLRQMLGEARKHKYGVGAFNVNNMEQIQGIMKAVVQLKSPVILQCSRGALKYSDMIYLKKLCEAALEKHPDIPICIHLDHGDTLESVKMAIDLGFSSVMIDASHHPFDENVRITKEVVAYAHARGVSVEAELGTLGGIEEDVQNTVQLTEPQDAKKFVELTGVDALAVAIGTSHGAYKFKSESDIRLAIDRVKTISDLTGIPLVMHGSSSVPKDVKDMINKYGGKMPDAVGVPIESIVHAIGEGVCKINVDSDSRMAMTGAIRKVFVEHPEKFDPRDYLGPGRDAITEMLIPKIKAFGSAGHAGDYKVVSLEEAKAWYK
Procedure, shortened: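 Giardia FBPA (40 nM reagent) was preincubated 10 min at RT with compound (up to 57.5 uM final), then substrate plus GAPDH/TPI/NAD/arsenate coupling system with diaphorase/resazurin was added; resorufin fluorescence (525/598 nm) was read after 20 min.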
% is scaled to controls: 0 for no effect and ±100 for the full control effect; potency is read from the fitted curve at half-maximal effect.

SMILES	activity, negative = inhibition	Potency
Cc1ccccc1-n1nc(C)c2cc(C(=O)NC3CC3)sc21	0.949%	–
CCN(CC)c1ccc(/C=N/Nc2nc(C)cc(C)n2)c(O)c1	-25.3%	–
O=C(Nc1ccccc1Cl)Nc1cccc2cccnc12	-7.02%	–
Cc1nc2ccc(NC(=S)N3CCC(C)CC3)cc2nc1C	–	15.8 µM (active)
O=C(c1cc(C(=O)N2CCN(c3ccc(F)cc3)CC2)cc([N+](=O)[O-])c1)N1CCN(c2ccc(F)cc2)CC1	6.27%	–
COCCCNC(=S)N1CCN(c2nc(-c3cccc(OC)c3)cs2)CC1	-13.5%	–
CCN(CC)S(=O)(=O)c1ccc(-c2cn3ccc(C)cc3n2)cc1	4.66%	–
CCCCN1C(=O)C(C)=C(C)C1OCCc1ccc(OC)c(OC)c1 (centres undefined)	4.28%	–
Cc1ccc(S(=O)(=O)NNC(=S)NC(C)(C)C)cc1	–	11.2 µM (active)
C=CCSc1nc2c(c(=O)[nH]c(=O)n2C)n1Cc1ccccc1	18.8%	–
COc1ccc2oc(=O)c(C(=O)NCc3ccccn3)cc2c1	-15.7%	–
CCN1C(=O)c2cccc3c(N)ccc1c23	–	0.354 µM (active)
CCn1c(SCC(=O)N/N=C/c2ccccc2OCC(=O)O)nnc1-c1ccc(C(C)(C)C)cc1	-14%	–
COc1ccc(CNC(=O)c2ccc(Br)s2)cc1OC	2.95%	–
Cc1cccc2c(CCN)c[nH]c12	-6.67%	–
COc1ccc(C(=O)NCCSc2ccccc2C)cc1	9.8%	–
CCc1ccc(NC(=O)N2CCc3ccccc3C2)cc1	5.4%	–
CC(=O)N1CCC(C(=O)OCc2ccc(Cl)cc2)(c2ccccc2)CC1	-0.423%	–
CC(C)CN(Cc1c(O)ccc2c(=O)c(-c3ccccc3)coc12)CC(C)C	8.57%	–
Cc1nc2cc(C(F)(F)F)ccc2n1CCNc1nc(-c2cc(Cl)c(N)c(Cl)c2)cs1	-7.4%	–
CNC(=S)NNC(=O)c1cccn(Cc2ccccc2)c1=O	1.08%	–
O=c1oc2ccccc2c(CNc2ccccc2)c1[N+](=O)[O-]	8.39%	–
CN1C(=O)c2cccc3c(N)ccc(c23)C1=O	1.83%	–
NS(=O)(=O)c1ccc(N=Nc2c(O)[nH]c3ccc(Br)cc23)cc1	22.7%	–
Cc1ccc(C)c(N2CCN(S(=O)(=O)c3c(C)[nH]c(C)c3C(=O)N3CCCC3)CC2)c1	6.26%	–
Cc1ccc(/C=N/NC(=O)c2cc3ccccc3cc2O)o1	-19.7%	–
O=C(NCc1ccccn1)c1cc(Br)ccc1Cl	3.28%	–

SMILES	activity, negative = inhibition	Potency
Cc1ccc(C(=O)NC2CCN(C(=O)Nc3ccc(F)cc3)CC2)cc1	-11.8%	–
O=C1CSC(=S)N1c1ccc(O)cc1	-21.6%	–
O=C(O)CCCn1cc(NC(=O)COc2cccc(Cl)c2)cn1	-8.97%	–
CCCNC(=O)c1ccc(N2CCC3(CC2)CC(c2ccc(Cl)cc2)=NO3)c([N+](=O)[O-])c1	0.473%	–
O=C(CSc1cccc[n+]1[O-])c1ccc(-c2ccccc2)cc1	–	17.7 µM (active)
CN1C2C=C(N(C(=O)c3ccc(Cl)cc3)c3ccccc3)CC1CC2 (centres undefined)	-4.66%	–
O=c1nc(N/N=C/c2ccco2)cn[nH]1	–	17.7 µM (active)
CC(=O)c1nc2ccccc2n1Cc1ccccc1	-5.52%	–
CCOc1ccc(N(C)Cc2cc(=O)oc3ccc(OC)cc23)cc1	6.29%	–
CCc1ccc(S(=O)(=O)N/N=C\c2ccc([N+](=O)[O-])o2)cc1	-19.2%	–
Cc1ccccc1N1CCN(CCCN2C(=O)C3CCCCN3C2=O)CC1 (centres undefined)	-15.4%	–
COc1ccc(Cl)cc1NC(=O)c1cccc(N2C(=O)C3CC=CCC3C2=O)c1 (centres undefined)	2.26%	–
C=C(Br)Cn1c(CCCC)nc2ccccc21	8.1%	–
CN1CCCc2cc(C#N)c(=O)[nH]c21	–	9.98 µM (active)
Cc1cc(C)n(-c2ccc3nncn3n2)n1	0.189%	–
CCOC(=O)c1c(-c2ccccc2)oc2cc(Br)c(O)c(C=O)c12	-9.36%	–
COc1ccc2c3c(c(=O)oc2c1)C1O[C@](CCCCN2C(=O)c4ccccc4C2=O)(Cc2c1ccc1ccccc21)O3	-2.65% [at 12.9 µM]	–
CN(C)C(=O)CSc1n[nH]c(-c2ccco2)n1	–	15.8 µM (active)
Brc1ccccc1C1N=C(c2ccccc2)NO1 (centres undefined)	6.11%	–
Cc1cc(C)c(NC(=O)CN2CCCCCC2)c(C)c1	-2.14%	–
O=[N+]([O-])c1cc([N+](=O)[O-])c2cccnc2c1O	–	15.8 µM (active)
COc1ccc(C(=O)NNS(=O)(=O)c2ccc(C)cc2)cc1	-0.057%	–
CN(C)CCN(C(=O)C1=COCCO1)c1nc2ccc(Cl)cc2s1	-10.9%	–
COc1ccc(N=Nc2c(-c3ccc(OC)cc3)[nH]oc2=O)cc1	–	12.6 µM (active)
N#CC1=C(N)Oc2[nH]c(=S)[nH]c(=O)c2C12C(=O)Nc1ccccc12 (centres undefined)	–	6.29 µM (active)
Cc1ccc(C(=O)NCC(=O)OCc2nnc(-c3ccccc3)o2)cc1	5.28%	–
Cc1cc(NC(=O)CCN2CCN(Cc3ccccc3)CC2)ccc1Br	-20.8%	–
